Source: PubChem BioAssay (NCATS)
Where “and” joins values, the source holds several entries; their conditions need not be identical. Equal values may be shown once. A number with no mark means an inactive call. Unless noted, calls come from the whole dose curve; as a rule, active = well fitted curve in either direction with a large enough effect (not every such curve was filed as active); inconclusive = small, poorly fitted or top-dose-only effect, or another doubt; inactive = flat fitted curve, though single readings scatter. Inconclusive results are not listed.

Test system: not listed separately
Assay: Cell Viability - SK-N-SH (AID 435; calls by dose curve;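 note: potency is the fitted concentration of half-maximal effect; compound exposure lasted 40 h at 37 °C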)
Conditions: SK-N-SH neuroblastoma cell viability qHTS
Procedure, shortened: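 Cells seeded at 1500 per well and incubated 5 hr at 37 °C. Compound added, then 40 hr at 37 °C. CellTiter-Glo added, 20 min at room temperature, luminescence read.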

Structure (SMILES) | Potency [µM]
Cc1occc(=O)c1O | > 92
C=C(C)[C@H]1CC=C(C)C(=O)C1 | > 92
COS(C)(=O)=O | > 92
CC1=CC(=O)CC(C)(C)C1(O)/C=C/C(C)=C\C(=O)O (stereo unspecified) | > 92
C=CC(C)(O)CCC=C(C)C (stereo unspecified) | > 92

Test system: not listed separately
Assay: NFAT Signaling Pathway (AID 444);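 note: carbachol stimulus at about its EC50 of 1 µM final; % is set by controls: 0 for no effect and ±100 for the full control effect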
Conditions: Jurkat NFAT-bla M1, carbachol, beta-lactamase ratio, 5 h; at 7.69 µM (top of the series) unless noted
Procedure, shortened: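 Jurkat cells with NFAT-driven β-lactamase reporter and co-expressed M1 receptor, stimulated with carbachol (final 1 uM, ~EC50), compound titration, 5 h at 37 °C. CCF4 loaded 1 h at RT; 460/530 nm ratio gave %activity and AC50.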

Structure (SMILES) | activity change, negative = inhibition
COCCn1c(=O)c(C)nc2cnc(Nc3ccccc3)nc21 | 15.1%
CN1CCN(c2ccnc(-c3ccc(N(C)C)cc3)n2)CC1 | 6.45%
COc1ncc2nc(-c3cccs3)c(=O)n(C)c2n1 | 8.87%
CN1CCCC[C@@H]1CCN1c2ccccc2Sc2ccc(S(C)=O)cc21 (stereo partly specified) | 1.36%
COC(=O)C1=CO[C@@H](C)[C@H]2CN3CCc4c([nH]c5ccccc45)[C@@H]3C[C@H]12 | -3.19% [at 17.2 µM] and -17.9% [at 17.2 µM]
CC12CC[C@@H]3c4ccc(OS(=O)(=O)O)cc4CC[C@H]3C1CCC2=O (stereo partly specified) | -17.6% [at 17.2 µM]
CN(C)C(=O)c1ccc(-c2nc(N(C)C)c3ccccc3n2)cc1 | 16.5%
COc1ccccc1-c1nccc(NCc2ccccc2)n1 | 1.11%
CC(C)(S)[C@H](N)C(=O)O | 8.46%
CN1CCN(c2ncc3ncc(=O)n(-c4ccccc4)c3n2)CC1 | -18.4%
Cc1cnc(CNc2ncnc3ccc(-c4ccccc4C(F)(F)F)cc23)cn1 | -22.4%
COc1ccccc1CNc1ncnc2ccc(-c3cccc(C#N)c3)cc12 | -8.04%
C[C@@H]1CCC[C@H](C)N1NC(=O)c1ccc(Cl)c(S(N)(=O)=O)c1 | 2.78% [at 17.2 µM] and -21.9% [at 17.2 µM]
COc1ccccc1CNc1cc(-c2cccc(C#N)c2)ncn1 | 17.8%

Test system: not listed separately
Assay: Stat Signaling Pathway (AID 446);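 note: ME-180 cervical cancer cells given 40 pM IL-6 alongside compound; SIE-controlled beta-lactamase reporter measured as 460/530 nm FRET emission ratio; % is set by controls: 0 for no effect and ±100 for the full control effect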
Conditions: ME-180 (cervical carcinoma) SIE beta-lactamase reporter, IL-6 stimulated, 5 h; at 7.69 µM (top of the series) unless noted
Procedure, shortened: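 FRET read-out (405 nm excitation, 460/530 nm emission) of a beta-lactamase reporter under a STAT-inducible element in ME-180 cervical carcinoma cells. Cells with compound receive 40 pM IL-6 for 5 h. Values are normalised to AC90 stimulation and AC90 JAK-inhibitor controls.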

Structure (SMILES) | activity, negative = inhibition
FC(F)(F)c1ccccc1-c1ccc2ncnc(N3CCOCC3)c2c1 | 4.75%
COCCn1c(=O)c(C)nc2cnc(Nc3ccccc3)nc21 | 3.38%
COc1cccc(Cn2c(=O)cnc3cnc(N4CCN(C)CC4)nc32)c1 | -11.2%
CN1CCN(c2ccnc(-c3ccc(N(C)C)cc3)n2)CC1 | -0.21%
COc1ncc2nc(-c3cccs3)c(=O)n(C)c2n1 | 20.2%
N#Cc1cccc(-c2ccc3ncnc(NCc4ccccc4)c3c2)c1 | -18.2%
COC(=O)C1=CO[C@@H](C)[C@H]2CN3CCc4c([nH]c5ccccc45)[C@@H]3C[C@H]12 | 8.22% [at 17.2 µM] and -4.95% [at 17.2 µM]
CC12CC[C@@H]3c4ccc(OS(=O)(=O)O)cc4CC[C@H]3C1CCC2=O (stereo partly specified) | -9.95% [at 17.2 µM]
CN(C)C(=O)c1ccc(-c2nc(N(C)C)c3ccccc3n2)cc1 | 2.64%
COc1ccccc1-c1nccc(NCc2ccccc2)n1 | 1.51%
CN1CCN(c2ncc3ncc(=O)n(-c4ccccc4)c3n2)CC1 | -9.93%
CN(C)CC/C=C1\c2ccccc2CSc2ccccc21 | -0.2% [at 17.2 µM]
Cc1cnc(CNc2ncnc3ccc(-c4ccccc4C(F)(F)F)cc23)cn1 | -29.2%
COc1ccccc1CNc1ncnc2ccc(-c3cccc(C#N)c3)cc12 | -17.5%
C[C@@H]1CCC[C@H](C)N1NC(=O)c1ccc(Cl)c(S(N)(=O)=O)c1 | 9.09% [at 17.2 µM] and 21.6% [at 17.2 µM]
FC(F)(F)c1ccccc1-c1ccc2ncnc(NCc3cccs3)c2c1 | -16.1%
COc1ccccc1CNc1cc(-c2cccc(C#N)c2)ncn1 | -0.867%
CC(C)N1CCN(c2ccc(OC[C@@H]3CO[C@@](Cn4cncn4)(c4ccc(Cl)cc4Cl)O3)cc2)CC1 | 1.27% [at 17.2 µM]

Target: Glucocorticoid receptor (Homo sapiens) (UniProt P04150)
Assay: GR-GFP Redistribution (AID 450;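 active = compounds whose dose series gives a full or clear partial fitted curve of increased nuclear translocation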; note: potency is the fitted concentration of half-maximal effect)
Conditions: U2OS GR-GFP nuclear translocation, laser cytometry, 2 h

Sequence of Glucocorticoid receptor (Homo sapiens) (P04150 whole entry, looked up): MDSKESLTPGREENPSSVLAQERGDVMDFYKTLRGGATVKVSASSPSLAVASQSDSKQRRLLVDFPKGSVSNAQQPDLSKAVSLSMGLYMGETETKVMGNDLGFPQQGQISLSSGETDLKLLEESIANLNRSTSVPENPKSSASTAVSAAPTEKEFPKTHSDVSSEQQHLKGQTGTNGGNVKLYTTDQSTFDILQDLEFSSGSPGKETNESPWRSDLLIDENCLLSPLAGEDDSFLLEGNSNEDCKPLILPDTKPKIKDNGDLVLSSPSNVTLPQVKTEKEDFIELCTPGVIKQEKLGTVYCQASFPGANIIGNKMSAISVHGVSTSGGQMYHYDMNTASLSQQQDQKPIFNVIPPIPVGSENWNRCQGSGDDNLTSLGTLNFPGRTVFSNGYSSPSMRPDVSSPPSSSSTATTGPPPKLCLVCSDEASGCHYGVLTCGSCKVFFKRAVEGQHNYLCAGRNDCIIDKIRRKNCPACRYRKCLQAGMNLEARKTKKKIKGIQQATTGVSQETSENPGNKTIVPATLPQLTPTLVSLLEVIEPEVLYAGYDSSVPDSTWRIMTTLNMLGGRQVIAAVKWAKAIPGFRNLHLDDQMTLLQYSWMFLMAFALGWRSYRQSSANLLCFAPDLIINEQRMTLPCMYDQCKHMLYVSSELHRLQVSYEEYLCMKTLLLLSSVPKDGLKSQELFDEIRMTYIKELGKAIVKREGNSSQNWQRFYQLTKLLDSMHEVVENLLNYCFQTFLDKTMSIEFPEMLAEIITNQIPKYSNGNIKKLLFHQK

Structure (SMILES) | Potency
FC(F)(F)c1ccccc1-c1ccc2ncnc(N3CCOCC3)c2c1 | > 46 µM
COCCn1c(=O)c(C)nc2cnc(Nc3ccccc3)nc21 | > 9.22 µM
COc1cccc(Cn2c(=O)cnc3cnc(N4CCN(C)CC4)nc32)c1 | > 9.22 µM
CN1CCN(c2ccnc(-c3ccc(N(C)C)cc3)n2)CC1 | > 46 µM
COc1ncc2nc(-c3cccs3)c(=O)n(C)c2n1 | > 46 µM
CN1CCCC[C@@H]1CCN1c2ccccc2Sc2ccc(S(C)=O)cc21 (stereo partly specified) | > 20.6 µM and > 46 µM
N#Cc1cccc(-c2ccc3ncnc(NCc4ccccc4)c3c2)c1 | > 46 µM
COC(=O)C1=CO[C@@H](C)[C@H]2CN3CCc4c([nH]c5ccccc45)[C@@H]3C[C@H]12 | > 20.6 µM
CC12CC[C@@H]3c4ccc(OS(=O)(=O)O)cc4CC[C@H]3C1CCC2=O (stereo partly specified) | > 20.6 µM
CN(C)C(=O)c1ccc(-c2nc(N(C)C)c3ccccc3n2)cc1 | > 46 µM
COc1ccccc1-c1nccc(NCc2ccccc2)n1 | > 46 µM
CC(C)(S)[C@H](N)C(=O)O | > 46 µM
CN1CCN(c2ncc3ncc(=O)n(-c4ccccc4)c3n2)CC1 | > 9.22 µM
CN(C)CC/C=C1\c2ccccc2CSc2ccccc21 | > 20.6 µM
Cc1cnc(CNc2ncnc3ccc(-c4ccccc4C(F)(F)F)cc23)cn1 | > 46 µM
COc1ccccc1CNc1ncnc2ccc(-c3cccc(C#N)c3)cc12 | > 46 µM
C[C@@H]1CCC[C@H](C)N1NC(=O)c1ccc(Cl)c(S(N)(=O)=O)c1 | > 20.6 µM
FC(F)(F)c1ccccc1-c1ccc2ncnc(NCc3cccs3)c2c1 | > 46 µM
COc1ccccc1CNc1cc(-c2cccc(C#N)c2)ncn1 | > 46 µM
